Source: PubChem (Broad Institute)
aSyn 5UTR act – Activators working through SNCA 5'UTR binding (MLPCN). alpha-synuclein 5'UTR reporter, activators screen. activity score, % (tested at 7.5 µM), hits read low. hit rate 7.1% among 300,000. AID 1814; in the data active means activity score below about -60%
Starred values were filed as active, the others as inactive. The list is a sample of the results.

For C=CCOC(=O)C1=C(C)NC(SCC)=C(C#N)C1c1ccc(Cl)cc1 (configuration not stated) the results were aSyn 5UTR act 67.
CCOc1ccc(N)c(SSc2cc(OCC)ccc2N)c1 was read as aSyn 5UTR act -121*.
For CCCN1CCC(Oc2cccc(C(=O)NCCc3ccccc3)c2)CC1 the results were aSyn 5UTR act -72*.
Screening CC(C)C(=O)NC(=S)Nc1sc2c(c1C(N)=O)CCCC2 returned aSyn 5UTR act -121*.
COc1cccc(OCc2cc(C(=O)NCc3ccccn3)no2)c1 was read as aSyn 5UTR act -128*.
`C(=C\c1nc(-c2ccncc2)no1)/c1ccccc1` gave aSyn 5UTR act -132*.
Screening CNS(=O)(=O)c1ccc(NC(=O)c2ccccn2)cc1 returned aSyn 5UTR act -73*.
Screening CC(=O)c1ccc2c(c1)C1C=CCC1C(c1ccncc1)N2 (configuration not stated) returned aSyn 5UTR act -77*.
Screening N/C(Cc1ccc([N+](=O)[O-])cc1)=N\OC(=O)c1ccccc1F returned aSyn 5UTR act -185*.
For COCc1cc(C)nc2sc(C(=O)Nc3nccs3)c(N)c12 the results were aSyn 5UTR act -121*.
Screening Cc1c(Cl)c(C(=O)NNC(=S)Nc2ccc(F)cc2)nn1C returned aSyn 5UTR act -70*.
O=C(NC(c1ccc(Cl)cc1)c1cc(Cl)c2cccnc2c1O)c1cccnc1 (configuration not stated) was read as aSyn 5UTR act 98.
For COc1ccc(Nc2cc(Nc3cccc(OC)c3)ncn2)cc1 the results were aSyn 5UTR act -80*.
Cc1ccc2nc(NC(=O)CSCc3ccccc3)sc2c1 was read as aSyn 5UTR act -79*.
C/C(CC(=O)Nc1ccccn1)=N\NC(=O)c1ccccc1O was read as aSyn 5UTR act 71.
Cc1ccc(C(=O)NC2CCc3ccccc3C2=O)cc1 (configuration not stated) was read as aSyn 5UTR act -169*.
COc1ccc2nc(Cl)c(/C=N/Nc3ccccn3)cc2c1 was read as aSyn 5UTR act -88*.
O=C(N/N=C/c1ccc([N+](=O)[O-])s1)c1ccccc1 was read as aSyn 5UTR act 68.
O=C(COc1ccccc1Cl)c1ccc2c(c1)CCCC2 was read as aSyn 5UTR act -201*.
For O=C(/C=C/c1ccccc1)NCCc1ccccc1 the results were aSyn 5UTR act -154*.
For Clc1ccc(N/N=C/c2cccnc2)cc1 the results were aSyn 5UTR act -123*.
`O=C(N/N=C/c1cccc([N+](=O)[O-])c1)c1cccs1` gave aSyn 5UTR act -84*.
For N#C/C(=C\c1cccs1)C(=O)Nc1nccs1 the results were aSyn 5UTR act -75*.
Screening O=C(CSc1nc2ccccc2o1)c1ccccc1 returned aSyn 5UTR act -95*.
Cc1cccc(C(=O)CC(=O)c2cc(Cl)ccc2O)c1 was read as aSyn 5UTR act 64.
Screening COCCCNc1nc(N)c([N+](=O)[O-])c(Nc2cc(OC)ccc2OC)n1 returned aSyn 5UTR act 55.
For COc1ccc(NC(=O)C/C(C)=N/NC(=O)c2ccccn2)c(OC)c1 the results were aSyn 5UTR act -107*.
`Nc1ccc(Br)cc1-c1nc2ccccc2[nH]c1=O` gave aSyn 5UTR act -102*.
`CCCNC(=O)c1cc(Cl)c(NC(=O)C2=CSCCO2)cc1OC` gave aSyn 5UTR act -136*.
`CCCOC(=O)Nc1ccc(N2CCCCC2)cc1` gave aSyn 5UTR act -67*.
For Cc1c(C(N)=O)sc2nc(-c3ccccc3)cn12 the results were aSyn 5UTR act -105*.
For CSc1nc(-c2ccccc2)nc(NC(C)=O)c1C(C)=O the results were aSyn 5UTR act -62*.
For Cc1cc(/C=N/Nc2nc(N)ncc2[N+](=O)[O-])c(C)n1-c1ccccc1F the results were aSyn 5UTR act 73.
O=[N+]([O-])c1ccccc1OCc1nc(-c2cccs2)no1 was read as aSyn 5UTR act -114*.
COc1ccc(-c2nc(-c3cccc(C)c3)nc(N3CCN(C)CC3)c2C#N)cc1 was read as aSyn 5UTR act 59.
For Nc1cc(Cl)nc(N/N=C/c2ccccc2[N+](=O)[O-])n1 the results were aSyn 5UTR act -188*.
`CCOC(=O)Nc1nc(-c2ccc(Cl)cc2Cl)cs1` gave aSyn 5UTR act -97*.
For Cc1cccc(Nc2nc(-c3ccccc3)c(C(=O)Nc3cccnc3)s2)c1 the results were aSyn 5UTR act -143*.
`Cc1ccc(C(=O)CN2C(=O)NC3(CCCCCC3)C2=O)c(C)c1` gave aSyn 5UTR act -132*.
For CC1CCCC(C)N1/N=C/C=C/c1ccccc1[N+](=O)[O-] (configuration not stated) the results were aSyn 5UTR act -133*.
`Cc1cc(C)n(-c2nc(NCC(C)O)c3c4c(sc3n2)CCCC4)n1` (configuration not stated) gave aSyn 5UTR act -62*.
`O=[N+]([O-])c1ccc(-c2ccc(/C=N/c3c(-c4ccco4)nc4ccccn34)o2)cc1` gave aSyn 5UTR act -75*.
For O=C(Nc1ccc(F)cc1)c1nc(S(=O)(=O)Cc2ccccc2)ncc1Cl the results were aSyn 5UTR act 67.
For COc1ccc(CNC(=O)Cn2cccc2C(=O)c2ccccc2C)cc1 the results were aSyn 5UTR act -101*.
Screening c1ccc(N2OCC3Cn4c(nc5ccccc54)C32)cc1 (configuration not stated) returned aSyn 5UTR act -64*.
`COc1ccc(C2=Nn3c(nnc3-c3ccccc3OC)SC2)cc1OC` gave aSyn 5UTR act 107.
For COC(=O)C(C)N1C(=O)S/C(=C\c2ccc(-c3ccc(C(=O)O)cc3C)o2)C1=O (configuration not stated) the results were aSyn 5UTR act -137*.
Screening CCCCN1C(=O)/C(=C/C=C2/CC(C)(C)CN2C)SC1=S returned aSyn 5UTR act -134*.
`O=C(Nc1ccc(Br)cc1)Nc1ccccc1F` gave aSyn 5UTR act -232*.
For CC(c1ccccc1)c1nnc(NC(=O)Nc2ccccc2F)s1 (configuration not stated) the results were aSyn 5UTR act -95*.
O=C(NC(=S)Nc1ccccn1)c1ccccc1 was read as aSyn 5UTR act -133*.
Screening CCOC(=O)c1cnc2c(OC)cccc2c1N1CCN(c2ccccc2OC)CC1 returned aSyn 5UTR act 62.
For Cc1ccnc(N2CCN(C(=O)CSc3nc4ccccc4nc3N3CCC(C)CC3)CC2)c1 the results were aSyn 5UTR act -80*.
For O=C(NC(c1ccccc1)c1cc(Cl)c2cccnc2c1O)c1cccnc1 (configuration not stated) the results were aSyn 5UTR act 100.
For COc1ccccc1C(=O)Oc1ccccc1C(=O)Nc1ccccc1 the results were aSyn 5UTR act -163*.
Cc1nc(N)sc1C(=O)N/N=C/c1c[nH]c2ccccc12 was read as aSyn 5UTR act -79*.
`O=c1oc(-c2cccs2)nc2sc3c(c12)CCCCC3` gave aSyn 5UTR act -90*.
Screening O=C(COc1ccc(Br)cc1)N1CCc2ccccc21 returned aSyn 5UTR act -100*.
Screening COC(=O)c1c(-c2ccc(C)cc2)csc1NC(=O)c1c(-c2ccccc2)noc1C returned aSyn 5UTR act 68.
For Cn1nc(/C=C/c2ccccc2)ccc1=O the results were aSyn 5UTR act -190*.
CCN(CC)CCCNc1nc2cc(OC)c(OC)cc2c2nc(-c3ccccc3)nn12 was read as aSyn 5UTR act -76*.
Screening O=C(O)c1ccc(Nc2nc(-c3cccnc3)cs2)cc1 returned aSyn 5UTR act -88*.
O=C(N/N=C/c1cc2c(cc1Br)OCO2)c1c[nH]c2ccccc12 was read as aSyn 5UTR act -82*.
